We go through seven sequences from article PMC8384837, “Expanding the binding specificity for RNA recognition by a PUF domain”.

Common to all, as to experiment: yeast three-hybrid, YBZ-1, SC-Leu-His + 0.5 mM 3-AT, 4 days
Conditions in all cases: tags: N-Gal4 AD-HA kept; label: inside an RPR1-promoter hybrid RNA with tandem MS2 sites; ssRNA

The target in one experiment is PUM1 PUF domain R5-SNS (Homo sapiens, UniProt Q14671 828-1176, C1007S;R1008N;Q1011S). An outline of the steps: (§1)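 The interaction score is the log change in how often each variant appears, from input to selection. Frequencies came from PCR-amplified, Illumina-sequenced repeat regions of Pumilio-1 PUF domain libraries grown in strain YBZ-1 (LexA–MS2 coat fusion, HIS3 reporter) alongside matching RNA elements. Input plates were SC-Leu and selection plates were SC-Leu-His + 0.5 mM 3-AT, each for four days, and the log2 calculation used a pseudocount of 1 where a variant was absent.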
Chain of PUM1 PUF domain R5-SNS (Q14671 828-1176 C1007S/R1008N/Q1011S): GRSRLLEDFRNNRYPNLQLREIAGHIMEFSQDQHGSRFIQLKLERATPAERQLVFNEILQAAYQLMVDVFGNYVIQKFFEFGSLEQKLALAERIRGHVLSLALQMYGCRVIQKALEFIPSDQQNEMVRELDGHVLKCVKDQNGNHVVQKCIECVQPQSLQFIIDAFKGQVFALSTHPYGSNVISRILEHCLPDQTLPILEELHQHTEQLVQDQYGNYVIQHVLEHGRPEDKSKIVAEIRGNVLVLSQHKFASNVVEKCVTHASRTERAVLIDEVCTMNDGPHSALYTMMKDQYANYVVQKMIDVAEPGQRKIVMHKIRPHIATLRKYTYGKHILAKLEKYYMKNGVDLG

Another experiment concerns the target PUM1 PUF domain R5-KRM (Homo sapiens, UniProt Q14671 828-1176, C1007K;Q1011M). In short, it runs like this: as §1
The target in another experiment is PUM1 PUF domain R5-ARK (Homo sapiens, UniProt Q14671 828-1176, C1007A;Q1011K). In short, it runs like this:
as §1

A further experiment has as its target PUM1 PUF domain R1-QYK (Homo sapiens, UniProt Q14671 828-1176, S863Q;R864Y;Q867K). In short, it runs like this: as §1
The next experiment deals with PUM1 PUF domain R1-RSQ (Homo sapiens, UniProt Q14671 828-1176, S863R;R864S). An outline of the steps:
as §1

The next experiment has as its target PUM1 PUF domain R1-SWR (Homo sapiens, UniProt Q14671 828-1176, R864W;Q867R). An outline of the steps:
as §1

Another experiment has as its target PUM1 PUF domain R3-LWD (Homo sapiens, UniProt Q14671 828-1176, C935L;R936W;Q939D). In short, it runs like this: as §1
The next experiment has as its target PUM1 PUF domain R3-RPV (Homo sapiens, UniProt Q14671 828-1176, C935R;R936P;Q939V). An outline of the steps:
as §1

The target in another experiment is PUM1 PUF domain R3-RMW (Homo sapiens, UniProt Q14671 828-1176, C935R;R936M;Q939W). In short, it runs like this:
as §1

The target of a further experiment is PUM1 PUF domain R3-FQC (Homo sapiens, UniProt Q14671 828-1176, C935F;R936Q;Q939C). In short, it runs like this:
as §1

In another experiment the target is PUM1 PUF domain R3-FSN (Homo sapiens, UniProt Q14671 828-1176, C935F;R936S;Q939N). In short, it runs like this: as §1
The next experiment addresses PUM1 PUF domain R8-KWC (Homo sapiens, UniProt Q14671 828-1176, N1122K;Y1123W;Q1126C). In short, it runs like this:
as §1

A further experiment addresses PUM1 PUF domain R8-HFT (Homo sapiens, UniProt Q14671 828-1176, N1122H;Y1123F;Q1126T). An outline of the steps:
as §1

The target in a further experiment is PUM1 PUF domain R8-QWK (Homo sapiens, UniProt Q14671 828-1176, N1122Q;Y1123W;Q1126K). An outline of the steps:
as §1

The target in another experiment is T1, PUM1 PUF domain R6-LWT (Homo sapiens, UniProt Q14671 828-1176, N1043L;Y1044W;Q1047T).
T1 sequence: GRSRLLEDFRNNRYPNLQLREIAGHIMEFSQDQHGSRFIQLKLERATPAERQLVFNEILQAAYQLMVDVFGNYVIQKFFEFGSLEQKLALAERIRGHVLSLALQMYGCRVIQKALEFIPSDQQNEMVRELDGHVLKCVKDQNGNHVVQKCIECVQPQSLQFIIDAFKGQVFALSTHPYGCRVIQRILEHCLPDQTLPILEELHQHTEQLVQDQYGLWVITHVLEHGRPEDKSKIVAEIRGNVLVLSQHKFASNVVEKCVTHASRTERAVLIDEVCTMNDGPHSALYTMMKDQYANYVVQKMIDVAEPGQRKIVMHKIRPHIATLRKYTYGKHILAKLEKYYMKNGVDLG
In short, it runs like this:
as §1

In another experiment the target is PUM1 PUF domain R4-FNH (Homo sapiens, UniProt Q14671 828-1176, N971F;H972N;Q975H). An outline of the steps:
as §1

A further experiment deals with PUM1 PUF domain R4-LNC (Homo sapiens, UniProt Q14671 828-1176, N971L;H972N;Q975C). In short, it runs like this: as §1

Chain of PUM1 PUF domain R5-KRM (Q14671 828-1176 C1007K/Q1011M): as the sequence (Q14671 828-1176 C1007S/R1008N/Q1011S) above, with S180K, N181R, S184M counted along it
Chain of PUM1 PUF domain R3-LWD (Q14671 828-1176 C935L/R936W/Q939D): as the sequence (Q14671 828-1176 C1007S/R1008N/Q1011S) above, with C108L, R109W, Q112D, S180C, N181R, S184Q counted along it
Chain of PUM1 PUF domain R1-QYK (Q14671 828-1176 S863Q/R864Y/Q867K): as the sequence (Q14671 828-1176 C1007S/R1008N/Q1011S) above, with S36Q, R37Y, Q40K, S180C, N181R, S184Q counted along it
Chain of PUM1 PUF domain R4-FNH (Q14671 828-1176 N971F/H972N/Q975H): as the sequence (Q14671 828-1176 C1007S/R1008N/Q1011S) above, with N144F, H145N, Q148H, S180C, N181R, S184Q counted along it
Chain of PUM1 PUF domain R3-FQC (Q14671 828-1176 C935F/R936Q/Q939C): as the sequence (Q14671 828-1176 C1007S/R1008N/Q1011S) above, with C108F, R109Q, Q112C, S180C, N181R, S184Q counted along it
Chain of PUM1 PUF domain R8-KWC (Q14671 828-1176 N1122K/Y1123W/Q1126C): as the sequence (Q14671 828-1176 C1007S/R1008N/Q1011S) above, with S180C, N181R, S184Q, N295K, Y296W, Q299C counted along it
Chain of PUM1 PUF domain R3-RPV (Q14671 828-1176 C935R/R936P/Q939V): as the sequence (Q14671 828-1176 C1007S/R1008N/Q1011S) above, with C108R, R109P, Q112V, S180C, N181R, S184Q counted along it

For the sequence “GGCUAGAACUAGUGGAUCCCCCGGCGCCCGGCGGCUCGAGCCCGGGUAAGUGUUAAUAGUCUGCAUGCCGCCGGGCGCCAUGCCUGCAGGUCGACUCUAGAAAACAUG”, the binding signal with PUM1 PUF domain R5-SNS was 3.23 log2 enrichment (interaction score); with PUM1 PUF domain R5-KRM, 3.73 log2 enrichment (interaction score); with PUM1 PUF domain R5-ARK, 3.13 log2 enrichment (interaction score).
On to “GGCUAGAACUAGUGGAUCCCCCGGCGCCCGGCGGCUCGAGCCCGGGUAAGUGUAAAUCGUCUGCAUGCCGCCGGGCGCCAUGCCUGCAGGUCGACUCUAGAAAACAUG”, for which the figures for the binding signal with PUM1 PUF domain R1-QYK, with PUM1 PUF domain R1-RSQ and with PUM1 PUF domain R1-SWR were 6.38 log2 enrichment (interaction score), 4.74 log2 enrichment (interaction score) and 3.04 log2 enrichment (interaction score), respectively.
For the sequence “GGCUAGAACUAGUGGAUCCCCCGGCGCCCGGCGGCUCGAGCCCGGGUAAGUGUAAUUAGUCUGCAUGCCGCCGGGCGCCAUGCCUGCAGGUCGACUCUAGAAAACAUG”, the binding signal was 1.73 log2 enrichment (interaction score) with PUM1 PUF domain R3-LWD, 2.55 log2 enrichment (interaction score) with PUM1 PUF domain R3-RPV and 2.28 log2 enrichment (interaction score) with PUM1 PUF domain R3-RMW.
For “GGCUAGAACUAGUGGAUCCCCCGGCGCCCGGCGGCUCGAGCCCGGGUAAGUGUAAGUAGUCUGCAUGCCGCCGGGCGCCAUGCCUGCAGGUCGACUCUAGAAAACAUG”, the binding signal with PUM1 PUF domain R3-LWD is 4.02 log2 enrichment (interaction score); with PUM1 PUF domain R3-FQC, 3.36 log2 enrichment (interaction score); with PUM1 PUF domain R3-FSN, 2.79 log2 enrichment (interaction score).
Turning to “GGCUAGAACUAGUGGAUCCCCCGGCGCCCGGCGGCUCGAGCCCGGGUAAGCGUAAAUAGUCUGCAUGCCGCCGGGCGCCAUGCCUGCAGGUCGACUCUAGAAAACAUG”, the binding signal with PUM1 PUF domain R8-KWC was 4.87 log2 enrichment (interaction score); with PUM1 PUF domain R8-HFT, 3.48 log2 enrichment (interaction score).
Take “GGCUAGAACUAGUGGAUCCCCCGGCGCCCGGCGGCUCGAGCCCGGGUAAGUGUAAAUAGUCUGCAUGCCGCCGGGCGCCAUGCCUGCAGGUCGACUCUAGAAAACAUG”: the binding signal with PUM1 PUF domain R5-KRM is 2.19 log2 enrichment (interaction score); with PUM1 PUF domain R8-QWK, 2.09 log2 enrichment (interaction score); with PUM1 PUF domain R6-LWT it was 6.06 log2 enrichment (interaction score).
In the case of “GGCUAGAACUAGUGGAUCCCCCGGCGCCCGGCGGCUCGAGCCCGGGUAAGUGUAUAUAGUCUGCAUGCCGCCGGGCGCCAUGCCUGCAGGUCGACUCUAGAAAACAUG”, the binding signal is 5.93 log2 enrichment (interaction score) in the experiment with PUM1 PUF domain R4-FNH and 2.66 log2 enrichment (interaction score) in the experiment with PUM1 PUF domain R4-LNC.
